The test system of one experiment is AAK1. The settings on record: concentration: 1 μM, replicates: in singlicate; n = 1.
The test system of another experiment is ABL1-nonphosphorylated. The conditions noted are these: concentration: 1 μM, replicates: in singlicate; n = 1.
Another experiment relates to ABL1-phosphorylated. The settings on record: concentration: 1 μM, replicates: in singlicate; n = 1.
The next experiment concerns ABL2. The conditions noted are these: concentration: 1 μM, replicates: in singlicate; n = 1.
The subject of a further experiment is ACVR1B. The settings on record: concentration: 1 μM, replicates: in singlicate; n = 1.
A further experiment concerns T1, p38-beta.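 Further: kd values determined as follow-up on hits from a single-replicate KINOMEscan panel screen.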
T1 construct: gene MAPK11

The record followed here is publication PMC5540273 (PLoS ONE, 2017).
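Wherever %Inh is given: KINOMEscan kinase panel screen.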

Take `CCn1c(-c2c(N)noc2C)nc2cnccc21` [SB-737856]: the “%Inh” value is listed as 0% with AAK1; 0% in the experiment with ABL1-nonphosphorylated; 13% in the experiment with ABL1-phosphorylated; 13% in the experiment on ABL2; 0% with ACVR1B.
In the case of `CSc1ccc(-c2nc3n(c2-c2ccncc2)CCC3)cc1` [SKF-105561], the “%Inh” value with AAK1 is recorded as 0%; in the experiment on ABL1-nonphosphorylated, 16%; in the experiment with ABL1-phosphorylated, 0%; in the experiment on ABL2 it was 12%; with ACVR1B, 4%.
In the case of `O=C(Nc1n[nH]c2nc(-c3cccs3)c(Br)cc12)C1CCCC1` [SB-743341], the “%Inh” value was determined as 0% in the experiment on AAK1; 48% in the experiment on ABL1-nonphosphorylated; 19% in the experiment on ABL1-phosphorylated; 5% in the experiment with ABL2; 17% in the experiment on ACVR1B.
Turning to `Cc1cnc(N)c(/C=C/c2cncc(C(=O)NCCc3ccc(Cl)cc3Cl)c2)c1.Cl` [GSK190937], the “%Inh” value is recorded as 19% with AAK1; 39% in the experiment on ABL1-nonphosphorylated; 0% with ABL1-phosphorylated; 11% in the experiment with ABL2; 0% with ACVR1B.
For the compound `Cc1c(Cn2c(C)c(C)n3c(=O)cc(N4CCOCC4)nc23)cccc1C(F)(F)F` [GSK2328680], the “%Inh” value in the experiment with AAK1 came out at 0%; in the experiment with ABL1-nonphosphorylated, 0%; in the experiment on ABL1-phosphorylated it was 0%; in the experiment on ABL2 it was 11%; in the experiment with ACVR1B it was 20%.
As to `COc1cc2ncnc(Nc3cccc(Br)c3)c2cc1OC.Cl` [GI230329], the figures for the “%Inh” value in the experiment on AAK1, in the experiment with ABL2 and in the experiment with ACVR1B were 13%, 18% and 0%, respectively.
As to `O=C(Nc1n[nH]c2nc(-c3ccco3)c(Br)cc12)C1CCN(Cc2ccccc2)C1.O=C(O)[C@H](O)[C@@H](O)C(=O)O` (centres unmarked) [SB-742034], the “%Inh” value stood at 29% in the experiment on AAK1; 33% in the experiment on ABL1-nonphosphorylated; 23% in the experiment on ABL1-phosphorylated; 4% in the experiment on ABL2; 20% in the experiment with ACVR1B.
On to `COc1ccc(Nc2nccc(N3CCC(NC(=O)c4cc5ccccc5s4)C3)n2)cc1` (centres unmarked) [GSK1379738], for which the “%Inh” value in the experiment on AAK1 was 73%; in the experiment with ABL1-nonphosphorylated it was 0%; in the experiment with ABL1-phosphorylated, 0%; in the experiment with ABL2, 1%; in the experiment with ACVR1B, 0%.
The term Kd denotes the equilibrium constant for the complex coming apart. A higher Kd goes with a looser complex. The compound `CNC(=O)c1ccc(C)c(-n2c(C)cc(OCc3ccc(F)cc3F)c(Br)c2=O)c1` had a Kd in the experiment with p38-beta of 0.12 µM. Moreover, the “%Inh” value in the experiment with AAK1 is 0%; in the experiment on ABL1-nonphosphorylated, 0%; in the experiment on ABL1-phosphorylated, 0%; with ABL2, 0%; in the experiment with ACVR1B, 7%.
Take `COc1cccc(C2=C(Nc3cc(Cl)c(O)c(Cl)c3)C(=O)NC2=O)c1` [SB-390767]: the “%Inh” value in the experiment with AAK1 was 0%; in the experiment with ABL1-nonphosphorylated, 0%; with ABL1-phosphorylated it was 4%; with ABL2, 19%; with ACVR1B it was 0%.
Regarding `CS(=O)(=O)CCNCc1nc(-c2ccc3ncnc(Nc4ccc5c(cnn5Cc5ccccc5)c4)c3c2)cs1.Cl.Cl` [GW569716], the “%Inh” value with AAK1 stood at 0%; with ABL1-nonphosphorylated, 68%; in the experiment on ABL1-phosphorylated, 0%; with ABL2, 13%; in the experiment on ACVR1B, 0%.
As for `CS(=O)(=O)CCNCc1nc(-c2ccc3ncnc(Nc4ccc(OCc5ccccc5)c(Cl)c4)c3c2)cs1.Cl` [GW582764], the “%Inh” value is given as 0% in the experiment on AAK1; 0% in the experiment with ABL1-nonphosphorylated; 0% with ABL1-phosphorylated; 21% in the experiment with ABL2; 0% with ACVR1B.
Turning to `Cc1ccc(NC(=O)c2ccc(Cl)cc2)cc1-c1ccc(C(=O)Nc2ccncc2)cc1` [GSK1398467], the “%Inh” value was determined as 8% with AAK1; 0% in the experiment with ABL1-nonphosphorylated; 0% with ABL1-phosphorylated; 20% in the experiment with ABL2; 0% with ACVR1B.
`COc1ccc2cc(-c3nc(-c4ccccc4C(C)C)[nH]c3-c3ccncc3)ccc2c1` [SB-660566]: the “%Inh” value with AAK1 came out at 20%; in the experiment with ABL1-nonphosphorylated, 0%; in the experiment with ABL1-phosphorylated it was 3%; in the experiment with ABL2, 8%; with ACVR1B, 74%.
Turning to `Cc1ccc(-c2nc(Nc3ccncc3)c3ccccc3n2)s1` [GSK189015], the “%Inh” value in the experiment on AAK1 is 12%; with ABL1-nonphosphorylated, 0%; with ABL1-phosphorylated, 0%; in the experiment on ABL2 it was 21%; in the experiment on ACVR1B it was 0%.
On to `NS(=O)(=O)c1cccc(N/C=C2\C(=O)Nc3ccc(S(=O)(=O)Cc4c(Cl)cccc4Cl)cc32)c1` [GSK398099], for which the “%Inh” value in the experiment with AAK1 turned out to be 31%; in the experiment with ABL1-nonphosphorylated it was 0%; in the experiment on ABL1-phosphorylated it was 0%; in the experiment on ABL2, 14%; in the experiment with ACVR1B, 0%.
`COc1ccc(Nc2nccc(NCCNC(=O)Nc3cc(C)ccc3C)n2)cc1` [GSK1379899]: the “%Inh” value was 0% in the experiment with AAK1; 0% with ABL1-nonphosphorylated; 0% in the experiment with ABL1-phosphorylated; 5% in the experiment with ABL2; 0% with ACVR1B.
With `COc1ccc(Nc2nccc(N3CCC(NC(=O)C(C)c4ccc(Cl)cc4)CC3)n2)cc1` (centres unmarked) [GSK1379812], the “%Inh” value was found to be 23% with AAK1; 4% in the experiment with ABL1-nonphosphorylated; 0% with ABL1-phosphorylated; 28% in the experiment on ABL2; 0% with ACVR1B.
With `CC[C@@H]1CO[C@H](C(=O)Nc2ccccc2)CN1c1cc(-c2ccc3c(N)n[nH]c3c2)nc(NC)n1` [GSK2376236], the “%Inh” value with AAK1 stood at 19%; in the experiment with ABL1-nonphosphorylated, 0%; in the experiment with ABL1-phosphorylated it was 0%; with ABL2 it was 0%; in the experiment on ACVR1B it was 0%.
For `Nc1ncnc2occ(-c3ccc4c(c3)CCN4C(=O)Cc3cc(F)ccc3F)c12` [GSK2645446], the “%Inh” value turned out to be 53% with AAK1; 27% with ABL1-nonphosphorylated; 3% in the experiment on ABL1-phosphorylated; 13% in the experiment on ABL2; 0% in the experiment on ACVR1B.
Turning to `COc1ccc(CSc2nnc(-c3ccc4ncsc4c3)o2)cc1C(F)(F)F`, the “%Inh” value with AAK1 was found to be 9%; in the experiment on ABL1-nonphosphorylated it was 13%; in the experiment on ABL1-phosphorylated it was 8%; with ABL2, 2%; in the experiment with ACVR1B, 9%.
